Where “and” joins values, the source holds several entries; their conditions need not be identical. Equal entries are not always repeated. Results filed as inconclusive are left out. Where a call stands in place of a potency, no number is given. Some compounds were tested as several samples or in several runs, with calls that do not always agree. Calls of active or inactive are those of the source. Calls follow the shape of the dose curve; as a rule, active = well fitted curve in the direction sought with a large enough effect in the repeat runs; inconclusive = weak or mixed curves; inactive = no such curve, though single readings can be large; an effect the other way counts as inactive or inconclusive.

The first assay in a line: qHTS assay to identify small molecule antagonists of the retinoid acid receptor (RAR) signaling pathway - cell viability counter screen (AID 1159551). Also: nearly all actives have a fitted effect of over 35% in size. Also: potency is read from the fitted curve at half-maximal effect. As to conditions: C3RL4 cells viability, ATP luminescence (CellTiter-Glo), 6 h; series mostly up to 92.4 µM. The gist of the method: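 Following overnight attachment, C3RL4 reporter cells received DMSO-dissolved compounds and then retinol (1 uM final). Six hours later at 37 C, ATP content was measured by CellTiter-Glo luminescence.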
(In qHTS, concentration-response curves come from the screen itself.)
Turning to `C=C(c1ccc(C(=O)O)cc1)c1cc2c(cc1C)C(C)(C)CCC2(C)C`, the Potency was 61.1 µM (active). Turning to `CCc1cccc(C)c1`, the Potency result was “inactive”. Consider `Clc1ccc(C(Cn2ccnc2)OCc2c(Cl)cccc2Cl)c(Cl)c1` (stereo not drawn), for which the Potency result was “inactive”. With `Clc1ccccc1CN1CCc2sccc2C1`, the Potency entry is “inactive”.

For `NC(=O)C(=O)N/N=C/c1ccc([N+](=O)[O-])o1`, the Potency entry is “inactive”. As for `CN1[C@@H]2CC[C@H]1CC(OC(=O)C(CO)c1ccccc1)C2` (stereo partly drawn), the Potency result is “inactive”.

The next assay is described as follows: qHTS assay to identify small molecule antagonists of the retinoic acid receptor (RAR) signaling pathway (AID 1159552; also: nearly all actives have a fitted effect of over 50% in size; also: potency is read from the fitted curve at half-maximal effect). The settings on record: C3RL4 RARE luciferase reporter, retinol-stimulated, 6 h; series mostly up to 92.4 µM. The gist of the method: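 Quantitative HTS in C3RL4 RARE-luciferase reporter cells. Compounds were added with 1 uM (final) retinol; luminescence was read after 6 hr.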
For the compound `Cc1cccc(C)c1NC(=O)CN1CCN(CCCC(c2ccc(F)cc2)c2ccc(F)cc2)CC1`, the Potency is 26.6 µM (active). Regarding `CCCCCCCCCCCCOC(=O)c1cc(O)c(O)c(O)c1`, the Potency result was “inactive”.

On to `CC1=C(/C=C/C(C)=C/C=C/C(C)=C/C(=O)Nc2ccc(O)cc2)C(C)(C)CCC1`, for which the Potency result was “inactive and 29.8 µM (active)”.

For `COCC(=O)O[C@]1(CCN(C)CCCc2nc3ccccc3[nH]2)CCc2cc(F)ccc2[C@@H]1C(C)C`, the Potency is 26.6 µM (active). On to `O=Nc1ccc(NO)cc1`, for which the Potency result is “inactive”. For the compound `NC1(c2ccc(-c3nc4ccn5c(=O)[nH]nc5c4cc3-c3ccccc3)cc2)CCC1`, the Potency was 11.9 µM (active). In the case of `C[n+]1c2cc(N)ccc2cc2ccc(N)cc21` (tested in a mixture with another compound), the Potency was 23.7 µM (active). Consider `O=C(Nc1ccc(Cl)c(Cl)c1)c1cc(Cl)cc(Cl)c1O`, for which the Potency entry is “inactive”. On to `c1ccc(Nc2cccc3ccccc23)cc1`, for which the Potency entry is “inactive”. For `CCN(CC)CCOc1ccc(C(O)(Cc2ccc(Cl)cc2)c2ccc(C)cc2)cc1` (stereo not drawn), the Potency was 26.6 µM (active).

For `CC(C)c1ccc(O)c(C(C)C)c1`, the Potency result was “inactive”. Turning to `O=C1NCCN1CCN1CCC(c2cn(-c3ccc(F)cc3)c3ccc(Cl)cc23)CC1`, the Potency was 26.6 µM (active). Still for that read-out and setting: the value for `CC(=O)OC(OC(C)=O)c1ccc([N+](=O)[O-])o1` was 27.8 µM (active).

Consider `O=C1NCN(c2ccccc2)C12CCN(CCCC(c1ccc(F)cc1)c1ccc(F)cc1)CC2`, for which the Potency is 29.8 µM (active). Same read-out and setting: for `Nc1ncnc2c1ncn2[C@@H]1O[C@H](COP(=O)(O)O)[C@@H](O)[C@H]1O` the value was “inactive”; for `O=C1NC2CCCCN2C12CCN(CCCN1c3ccccc3CCc3ccc(Cl)cc31)CC2` (stereo not drawn), 29.8 µM (active).

As to `Cc1cc(Nc2ccc(O)cc2)ccc1N`, the Potency entry is “inactive”. `Nc1ccc2cc3ccc(N)cc3nc2c1`: the Potency is 4.33 µM (active) and 16.8 µM (active). With `O[C@@H](c1cc(C(F)(F)F)nc2c(C(F)(F)F)cccc12)[C@H]1CCCCN1`, the Potency was 23.7 µM (active).

As to `S=C(SSSSSSC(=S)N1CCCCC1)N1CCCCC1`, the activity, negative = inhibition was -10.6% [at 19 µM] (inactive).

Consider `CCN(CC)c1ccc(N)cc1`, for which the Potency entry is “inactive”.

As to `C=CC(=O)OCCOCC(CC)(COCCOC(=O)C=C)COCCOC(=O)C=C`, the Potency is 31.9 µM (active). With `CC=O`, the Potency is 25.5 µM (active). In the case of `O=C1c2c(O)ccc(O)c2C(=O)c2c(NCCNCCO)ccc(NCCNCCO)c21`, the Potency is 0.119 µM (active). Still for that read-out and setting: the value for `CCCCC(CC)COC(=O)c1ccc(O)cc1` (stereo not drawn) was “inactive”; that for `CC(O)C#CC(C)O` (stereo not drawn) was 30.3 µM (active). Take `Oc1ccc(-c2ccc(O)cc2)cc1`: the Potency result is “inactive”. For the compound `CCC(C)c1cc([N+](=O)[O-])cc([N+](=O)[O-])c1OC(=O)OC(C)C` (stereo not drawn), the Potency is 34.4 µM (active).

The nature of another assay: qHTS assay to identify small molecule agonists of the retinoic acid receptor (RAR) signaling pathway (AID 1159553). Also: potency is read from the fitted curve at half-maximal effect. The settings on record: C3RL4 RARE luciferase reporter, agonist, 6 h; series mostly up to 73.3 µM. The gist of the method: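 Cell line C3RL4, RARE luciferase reporter. Treatment: compounds in DMSO, 6 hr, 37 C, 5% CO2, after overnight plating. Detection: luminescence, 30 min RT after reagent.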
Take `CCCCCCCCCCCCOC(=O)c1cc(O)c(O)c(O)c1`: the Potency was 172 nM (active) and 386 nM (active). Regarding `CC1=C(/C=C/C(C)=C/C=C/C(C)=C/C(=O)Nc2ccc(O)cc2)C(C)(C)CCC1`, the Potency is 4.98 µM (active) and 2.66 µM (active). On the same count and under the same terms, for `c1ccc(Nc2cccc3ccccc23)cc1` the value was “inactive”; for `CN(Cc1cc(Br)cc(Br)c1N)C1CCCCC1`, “inactive”. Turning to `NC(=O)c1nc(-c2cccc(-c3cc(F)ccc3OCC(F)(F)C(F)(F)F)c2)n[nH]1`, the Potency entry is “inactive”. With `CC(C)c1ccc(O)c(C(C)C)c1`, the Potency entry was “inactive”. Turning to `Nc1ncnc2c1ncn2[C@@H]1O[C@H](COP(=O)(O)O)[C@@H](O)[C@H]1O`, the Potency result was “inactive”.

For the compound `Cc1cc(Nc2ccc(O)cc2)ccc1N`, the Potency result was “inactive”. Take `CCN(CC)c1ccc(N)cc1`: the Potency is 3.15 µM (active). `C=CC(=O)OCCOCC(CC)(COCCOC(=O)C=C)COCCOC(=O)C=C`: the Potency was 7.14 µM (active). Turning to `CCCCC(CC)COC(=O)c1ccc(O)cc1` (stereo not drawn), the Potency entry was “inactive”. For the compound `Oc1ccc(-c2ccc(O)cc2)cc1`, the Potency result was “inactive”. In the case of `CCC(C)c1cc([N+](=O)[O-])cc([N+](=O)[O-])c1OC(=O)OC(C)C` (stereo not drawn), the Potency result is “inactive”.

The nature of the next assay: qHTS assay to identify small molecule agonists of the estrogen related receptor (ERR) signaling pathway (AID 1224820). The settings on record: ERR reporter cell line, luciferase agonist mode; series mostly up to 46.1 µM. The gist of the method:
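ERR reporter cells (NTP line) plated 2,000/well, incubated 6 h at 37 C/5% CO2, then pinned with compounds in DMSO and held 18 h at 37 C. One-Glo added; luminescence read after 30 min at room temperature.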
Consider `CC1=C(/C=C/C(C)=C/C=C/C(C)=C/C(=O)Nc2ccc(O)cc2)C(C)(C)CCC1`, for which the call was inactive. On the same count and under the same terms, for `O=C1NCN(c2ccccc2)C12CCN(CCCC(c1ccc(F)cc1)c1ccc(F)cc1)CC2` the value was “inactive”; for `O=C1c2c(O)ccc(O)c2C(=O)c2c(NCCNCCO)ccc(NCCNCCO)c21`, “inactive”.

Another assay can be described thus: qHTS assay to identify small molecule agonists of the estrogen related receptor signaling pathway with the pleiotropic PPARgamma coactivator (PGC) (AID 1224823). As to conditions: ERR/PGC reporter cell line, luciferase agonist mode; series mostly up to 46.1 µM. The gist of the method:
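PGC/ERR reporter cells were seeded, rested 6 h at 37 C/5% CO2, then exposed to compounds in DMSO by pin transfer for 18 h at 37 C. Luciferase activity was read as luminescence after One-Glo reagent and 30 min at room temperature.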
In the case of `CC1=C(/C=C/C(C)=C/C=C/C(C)=C/C(=O)Nc2ccc(O)cc2)C(C)(C)CCC1`, the call was inactive. `O=C1NCN(c2ccccc2)C12CCN(CCCC(c1ccc(F)cc1)c1ccc(F)cc1)CC2`: the compound was called inactive. As for `O=C1c2c(O)ccc(O)c2C(=O)c2c(NCCNCCO)ccc(NCCNCCO)c21`, the outcome was inactive.
